We go through 51 compounds from PubChem BioAssay AID686978 (National Center for Advancing Translational Sciences (NCATS), 2013).

Screen size: about 420,000 compounds; about 64,000 (15%) were called active. Roughly 27% stayed inconclusive and do not appear here. Only a sample is shown. Unmarked numbers belong to inactive results. Calls come from the whole dose curve; as a rule, active = well fitted inhibition curve with a large enough effect; inconclusive = small, poorly fitted or top-dose-only effect; inactive = flat fitted curve, though single readings scatter.
% is set by controls: 0 for no effect and ±100 for the full control effect; potency is the fitted concentration of half-maximal effect.

This test is described as follows: qHTS for Inhibitors of human tyrosyl-DNA phosphodiesterase 1 (TDP1): qHTS in cells in absence of CPT. Note: nearly all actives have a fitted effect of over 55% in size. The settings on record: DT40 Tdp1-/- hTDP1 cells, no CPT, ATP luminescence, 48 h; activity change, negative = growth inhibition: at 46.2 µM (top of the series). The gist of the method:
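Chicken DT40 Tdp1-/- cells complemented with human TDP1, screened without camptothecin (DMSO vehicle only), 400 cells/well. Compounds pin-transferred, cells incubated at 37 °C for at least 48 hr. Growth read as ATP-dependent luminescence (CellTiter-Glo, 30 min at RT).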
Turning to `CN(C1CCS(=O)(=O)C1)S(=O)(=O)c1ccc2ccccc2c1` (stereo unspecified), the “activity change, negative = growth inhibition” value is -18.1%.

As for `COc1ccc(CNC(=O)CN2C(=O)c3ccccc3S2(=O)=O)cc1`, the “activity change, negative = growth inhibition” value is -24.4%.

`COc1ccccc1C(=O)N(C1=NC(C)CS1)c1ccc(Cl)cc1` (stereo unspecified): the “activity change, negative = growth inhibition” value was -5.33%.

As for `CC1(C)CC(=O)C(N=Nc2c(F)cccc2F)=C(O)C1`, the “activity change, negative = growth inhibition” value was -7.33%.

Regarding `Cc1ccc(S(=O)(=O)/N=C(/NC(=S)Nc2c(C)n(C)n(-c3ccccc3)c2=O)c2ccccc2)cc1`, the “activity change, negative = growth inhibition” value was 14.8%.

On to `O=C(O)CCn1c(O)c(C=C2N=c3ccccc3=N2)sc1=S`, for which the Potency is 18.4 µM (active).

On to `Cc1c(NC(=O)C(C)OC(=O)c2ccccc2O)c(=O)n(-c2ccccc2)n1C` (stereo unspecified), for which the “activity change, negative = growth inhibition” value is -11%.

As for `CCc1ccc(-c2nc(SCC(=O)NC3CCCC3)n[nH]2)cc1`, the Potency is 23.1 µM (active).

In the case of `CCOC(=O)C(C)Oc1cccc2c(=O)n(CC(=O)N3CCc4ccccc43)ccc12` (stereo unspecified), the “activity change, negative = growth inhibition” value is -8.97%.

With `CCOC(=O)Cc1ncccc1C(=O)Nc1ccc(OC)cc1`, the “activity change, negative = growth inhibition” value was -8.44%.

`Cc1ccc(NS(=O)(=O)c2cn(C)c(=O)n(C)c2=O)c(C)c1`: the “activity change, negative = growth inhibition” value was -1.43%.

For `COc1cc(C(=O)NCc2ccncc2)cc(Br)c1OCc1ccccc1`, the Potency is 23.1 µM (active).

For `CC(Oc1ccc(Cl)cc1Cl)C(=O)/C=C/N(C)C` (stereo unspecified), the “activity change, negative = growth inhibition” value was -5.7%.

`CCOC(=O)N1CCN(CC(=O)Nc2cc(C)nn2-c2nc3ccccc3s2)CC1`: the Potency was 23.1 µM (active).

For `S=C(Nc1ccc2c(c1)OCO2)N1CCCC1`, the “activity change, negative = growth inhibition” value was 5.97%.

Regarding `CCN1C(=O)c2ccccc2Sc2ccc(NC(=O)Cc3ccc(OC)cc3)cc21`, the “activity change, negative = growth inhibition” value is -21.6%.

Consider `COc1ccc(OC)c(NC(=O)c2ccc3c(c2)C(=O)N(c2ccc(OC(C)=O)cc2)C3=O)c1`, for which the “activity change, negative = growth inhibition” value was 13.3%.

For `CCOc1ccc2[nH]c(=O)c(C(c3nnnn3CCOC)N3CCOCC3)cc2c1` (stereo unspecified), the “activity change, negative = growth inhibition” value was 5.67%.

Take `COc1cccc(Cn2c(SCc3ccc(C(=O)N4CCC(C)CC4)cc3)nc3ccncc32)c1`: the Potency was 20.6 µM (active).

Turning to `Cc1ccc(-c2nc3c(cnn3-c3ccccc3)c(=O)o2)cc1`, the “activity change, negative = growth inhibition” value was -13.9%.

For `O=C(NNC(=O)C1CCC1)c1ccccc1`, the “activity change, negative = growth inhibition” value was 5.31%.

With `CCOC(=O)C1CCCN(C(=O)c2cncc(Br)c2)C1` (stereo unspecified), the “activity change, negative = growth inhibition” value is -10%.

As for `O=C(N/N=C/c1ccc(O)cc1)/C(=C/c1ccc([N+](=O)[O-])cc1)NC(=O)c1ccccc1`, the “activity change, negative = growth inhibition” value was -11.1%.

`O=C(Nc1ccc(S(=O)(=O)Nc2nccs2)cc1)c1cc(=O)[nH]c2ccccc12`: the “activity change, negative = growth inhibition” value was 13.3%.

As for `COc1cccc(OC)c1C(=O)Nc1ccc2c(c1)n(C)c(=O)n2C`, the “activity change, negative = growth inhibition” value was 17.7%.

On to `COc1ccc(/C=C2\N=C3CCCN3C2=O)cc1`, for which the “activity change, negative = growth inhibition” value is 21.3%.

Consider `O=C(Cn1nnc(-c2ccccc2)n1)N/N=C/c1ccc(-c2ccc(Cl)cc2)o1`, for which the “activity change, negative = growth inhibition” value is -27.8%.

As to `Fc1cccc(Cl)c1COc1ccc(-c2nnco2)cc1`, the “activity change, negative = growth inhibition” value is -11.1%.

On to `CC(C)n1c(SCC(=O)Nc2ccccc2N2CCCCC2)nc2c1c(=O)n(C)c(=O)n2C`, for which the Potency was 23.1 µM (active).

For the compound `CC(C)Cn1c(CN(Cc2ccccc2)Cc2ccccc2)nc2c1c(=O)n(C)c(=O)n2C`, the Potency was 14.6 µM (active).

For `CCOC(=O)c1ccc(NC(=O)c2c(N)n(C)c(=O)[nH]c2=O)cc1`, the “activity change, negative = growth inhibition” value is -0.401%.

Regarding `Cc1nn(CC(=O)Nc2nc3ccccc3s2)c(C)c1[N+](=O)[O-]`, the “activity change, negative = growth inhibition” value is -13.3%.

For the compound `O=C(NCc1cccs1)c1ccc(Br)o1`, the “activity change, negative = growth inhibition” value was 11.6%.

Take `COC(C[C@@H]1O[C@@H]1C(=O)[C@H](C)OCc1ccccc1)OC`: the “activity change, negative = growth inhibition” value was -4.23%.

`Cc1ccc(Oc2cc(NC(=O)CCCn3nc(C)c([N+](=O)[O-])c3C)cc([N+](=O)[O-])c2)cc1`: the Potency is 18.4 µM (active).

On to `CCOC(=O)C1(C(F)(F)F)N=C(N(C)C)OC(N(C)C)=N1`, for which the “activity change, negative = growth inhibition” value is -2.16%.

For the compound `CCOc1ccc(-c2nnn(CC(=O)N3CCN(c4ccc(F)cc4)CC3)n2)cc1OCC`, the “activity change, negative = growth inhibition” value was -10.8%.

As to `O=C(Nc1nc2ccc([N+](=O)[O-])cc2s1)c1ccncc1`, the “activity change, negative = growth inhibition” value is -13.7%.

With `CCOC(=O)Cc1csc(SCC(=O)Nc2ccc(C)cc2F)n1`, the Potency is 14.6 µM (active).

Consider `Cc1cccc(NC(=O)C(C)N2C(=O)C3C4CC(C(Br)C4Br)C3C2=O)c1` (stereo unspecified), for which the “activity change, negative = growth inhibition” value was 1.71%.

Take `NS(=O)(=O)c1ccc2nc(NC(=O)C3=COCCO3)sc2c1`: the “activity change, negative = growth inhibition” value is 6.91%.

As for `O=c1ccc(-c2ccc(S(=O)(=O)Nc3ccccc3)o2)n[nH]1`, the “activity change, negative = growth inhibition” value was -10.7%.

On to `Cc1cc(Br)ccc1NC(=O)c1sc2ncn(CC(=O)N3CCN(c4ccccn4)CC3)c(=O)c2c1C`, for which the “activity change, negative = growth inhibition” value was -15.7%.

On to `COc1ccc(CC(=O)Nc2sc(Cc3ccccc3)c(C)c2C(N)=O)cc1`, for which the “activity change, negative = growth inhibition” value was -17.9%.

With `COc1ccccc1CNC(=O)CCCNS(=O)(=O)c1cccc2nsnc12`, the “activity change, negative = growth inhibition” value is -2.92%.

On to `Cc1ccc(-c2nc(C)sc2CC(=O)O)cc1`, for which the “activity change, negative = growth inhibition” value is 0.642%.

`Cn1c2ccccc2c2cc(/C=C(\NC(=O)c3ccccc3)C(=O)NCC(=O)O)ccc21`: the “activity change, negative = growth inhibition” value was 7.87%.

In the case of `O=S(=O)(NCCCN1CCOCC1)c1ccc(F)c(Cl)c1`, the “activity change, negative = growth inhibition” value was 17.3%.

Regarding `CCOc1cc(N2CCOCC2)c(OCC)cc1NC(=O)COc1cccc(Cl)c1`, the Potency was 2.59 µM (active).

In the case of `Cc1ccc(CNC(=O)Cn2cnc(S(=O)(=O)N3CCCCC3)c2)o1`, the “activity change, negative = growth inhibition” value is -18.7%.

Turning to `COCCCNC(=O)c1c(F)c(F)c(F)c(F)c1F`, the “activity change, negative = growth inhibition” value was 12.3%.
